In PubChem BioAssay (NCATS):
“And” between values parts separate entries of the source, which are not always exact repeats. Equal entries are not always repeated. Inconclusive results are not listed. The source holds several records for some structures; these can differ, active in one and inactive in another. The source made the active and inactive calls. Unless noted, the call rests on the fitted dose curve; in most records, active means well fitted curve in the direction sought with a large enough effect; inconclusive means small, poorly fitted or top-dose-only effect, or another doubt; inactive means no such curve, though single readings can be large; an effect the other way counts as inactive or inconclusive.

Columns and labels:
[1] = target: Voltage-gated inwardly rectifying potassium channel KCNH2 (Homo sapiens) (UniProt Q12809); assay: qHTS Assay for Small Molecule Inhibitors of the Human hERG Channel Activity (AID 588834);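 further: lower thallium flux fluorescence means stronger hERG block; nearly all actives have a fitted effect of over 50% in size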; further: potency means the concentration at half of the fitted maximal effect
Voltage-gated inwardly rectifying potassium channel KCNH2 (Homo sapiens), sequence (Q12809 whole entry, looked up): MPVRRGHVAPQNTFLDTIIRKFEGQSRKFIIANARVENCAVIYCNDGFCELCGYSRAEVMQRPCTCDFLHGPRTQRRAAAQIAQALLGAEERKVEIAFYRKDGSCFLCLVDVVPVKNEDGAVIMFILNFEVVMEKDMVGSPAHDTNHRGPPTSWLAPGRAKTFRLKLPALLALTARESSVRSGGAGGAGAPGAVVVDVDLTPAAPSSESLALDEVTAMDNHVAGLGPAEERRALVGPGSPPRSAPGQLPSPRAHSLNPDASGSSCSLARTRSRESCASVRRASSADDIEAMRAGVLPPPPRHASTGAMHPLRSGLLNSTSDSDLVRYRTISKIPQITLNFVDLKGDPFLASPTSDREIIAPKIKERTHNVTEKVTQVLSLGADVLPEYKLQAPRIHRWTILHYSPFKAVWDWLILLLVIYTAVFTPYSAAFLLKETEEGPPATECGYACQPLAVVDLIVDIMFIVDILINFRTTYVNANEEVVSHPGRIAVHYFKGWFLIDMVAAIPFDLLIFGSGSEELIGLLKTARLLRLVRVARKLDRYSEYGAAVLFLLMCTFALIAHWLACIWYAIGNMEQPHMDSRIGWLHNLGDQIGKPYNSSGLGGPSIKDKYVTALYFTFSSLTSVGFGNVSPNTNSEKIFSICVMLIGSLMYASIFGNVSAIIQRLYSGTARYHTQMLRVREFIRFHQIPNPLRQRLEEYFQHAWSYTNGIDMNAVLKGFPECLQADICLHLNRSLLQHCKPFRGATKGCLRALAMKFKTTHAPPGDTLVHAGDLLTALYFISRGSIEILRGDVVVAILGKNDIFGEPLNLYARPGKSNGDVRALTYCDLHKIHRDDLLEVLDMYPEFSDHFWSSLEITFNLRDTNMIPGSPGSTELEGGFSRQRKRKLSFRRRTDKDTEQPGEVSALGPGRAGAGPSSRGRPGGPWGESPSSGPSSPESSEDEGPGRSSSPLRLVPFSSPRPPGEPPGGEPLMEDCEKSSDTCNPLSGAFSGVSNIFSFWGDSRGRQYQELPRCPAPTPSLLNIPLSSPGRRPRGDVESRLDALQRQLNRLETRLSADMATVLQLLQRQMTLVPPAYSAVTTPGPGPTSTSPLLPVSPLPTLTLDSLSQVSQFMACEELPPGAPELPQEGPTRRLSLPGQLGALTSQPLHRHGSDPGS
Summary of the method: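 Homogeneous FluxOR thallium flux assay using hERG-expressing U2OS cells (BacMam). Compound treatment about 10 minutes preceded stimulation; reduced fluorescence taken as channel block.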

[2] = target: Luciferin 4-monooxygenase (Photinus pyralis) (UniProt P08659); assay: Biochemical firefly luciferase enzyme assay for NPC (AID 624030);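 further: purified P. pyralis luciferase at 10 nM with luciferin and ATP substrate; series mostly up to about 59 µM; 0% = DMSO and -100% = full luciferase inhibition by PTC124 control; nearly all actives have a fitted effect of over 70% in size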
Luciferin 4-monooxygenase (Photinus pyralis), sequence (P08659 whole entry, looked up): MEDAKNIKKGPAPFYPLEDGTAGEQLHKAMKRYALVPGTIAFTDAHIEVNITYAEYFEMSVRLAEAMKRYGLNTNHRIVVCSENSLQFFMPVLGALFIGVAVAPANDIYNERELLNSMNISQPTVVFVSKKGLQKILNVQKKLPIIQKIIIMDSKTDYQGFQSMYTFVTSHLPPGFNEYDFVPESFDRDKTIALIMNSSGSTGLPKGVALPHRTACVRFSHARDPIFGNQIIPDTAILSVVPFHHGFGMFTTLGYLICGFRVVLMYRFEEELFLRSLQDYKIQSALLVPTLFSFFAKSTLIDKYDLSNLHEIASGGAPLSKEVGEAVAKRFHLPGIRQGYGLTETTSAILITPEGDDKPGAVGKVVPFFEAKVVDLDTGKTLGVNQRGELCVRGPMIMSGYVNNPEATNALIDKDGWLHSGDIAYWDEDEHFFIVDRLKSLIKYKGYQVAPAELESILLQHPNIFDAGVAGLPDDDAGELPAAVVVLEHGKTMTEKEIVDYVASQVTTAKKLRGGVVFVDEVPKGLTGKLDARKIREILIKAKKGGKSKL
Summary of the method: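 Purified P. pyralis luciferase at 10 nM in 50 mM Tris Acetate (final), luminescence read within 5 minutes of enzyme addition to compounds. Activity normalised to PTC124 versus DMSO; concentration-response curves classed by r2, magnitude and activity.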

[3] = S16 Schwann cell viability assay (CellTiter-Glo assay) (AID 624031);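 further: cellular ATP luminescence as a viability measure; series mostly up to about 58 µM; plate controls were DMSO-treated cells for no effect and cell-free wells for full effect; nearly all actives have a fitted effect of over 70% in size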
Summary of the method: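 Luminescent ATP read-out (CellTiter-Glo) after 24 h compound exposure of native S16 rat Schwann cells at 37 °C. Signals were normalized between cell-free wells and DMSO-treated cells, set as 0% activity.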

[4] = S16 Schwann cell PMP22 intronic element beta-lactamase assay (AID 624044; calls by dose curve;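 further: 0% = DMSO and -100% = potassium clavulanate positive control; nearly all actives have a fitted effect of over 15% in size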)
Summary of the method: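 Beta-lactamase reporter under a PMP22 intronic regulatory element in stable S16 rat Schwann cells; 24 h compound exposure. 460 nm blue signal normalized between DMSO (0%) and potassium clavulanate, with 535 nm FRET tracking viability; curves classed by r2 and response.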

[5] = S16 Schwann cell PMP22 intronic element firefly luciferase assay (AID 624032); further: nearly all actives have a fitted effect of over 30% in size; further: potency means the concentration at half of the fitted maximal effect
Summary of the method: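 Rat S16 Schwann cells stably carrying firefly luciferase driven by a PMP22 intronic element, in 10% FBS, treated 24 h at 37 C. ONE-Glo luminescence normalized to PTC124 control and DMSO (0%); curves classed by r2, magnitude and activity.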

[6] = qHTS assay for small molecule agonists of the antioxidant response element (ARE) signaling pathway (AID 651741; active means well fitted activation curve with a large enough effect in the signal ratio; the % refers to the signal ratio; further: % of control where 0% means no effect)
Summary of the method: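 HepG2 ARE-bla reporter cells, 2,000/well; 5 h settle at 37 C/5% CO2; compound pin transfer (23 nL, DMSO); 16 h at 37 C; LiveBLAzer B/G FRET substrate, 2 h RT; fluorescence intensity read.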

[7] = qHTS assay for small molecule activators of the p53 signaling pathway (AID 651743; active means well fitted activation curve with a large enough effect in the signal ratio, not every such curve was filed as active; the % refers to the signal ratio; further: series mostly up to about 92 µM; % of control where 0% means no effect); details: HCT-116 p53RE-bla, beta-lactamase FRET ratio, 16 h; activation: hits give high values
Summary of the method: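 Reporter: beta-lactamase driven by p53 response elements, stably integrated in HCT-116 cells. Cells seeded at 4,000/well, 5 h preincubation, compound (DMSO) 16 h at 37 C; B/G FRET substrate 2 h RT; fluorescence intensity read.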

[8] = target: Tumor necrosis factor (Homo sapiens) (UniProt P01375); assay: qHTS assay to identify small molecules that stimulate Tumor Necrosis Factor-alpha (TNF-alpha) secretion (AID 651757; active means well fitted curve in the direction sought with a large enough effect in the signal ratio; the % refers to the signal ratio; further: 0% is about no effect)
Tumor necrosis factor (Homo sapiens), sequence (P01375 whole entry, looked up): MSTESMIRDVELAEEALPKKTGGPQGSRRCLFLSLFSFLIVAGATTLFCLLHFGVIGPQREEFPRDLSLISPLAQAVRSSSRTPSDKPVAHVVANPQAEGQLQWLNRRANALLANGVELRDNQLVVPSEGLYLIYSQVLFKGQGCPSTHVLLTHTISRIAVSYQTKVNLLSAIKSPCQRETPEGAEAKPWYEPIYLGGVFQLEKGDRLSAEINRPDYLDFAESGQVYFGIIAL
Summary of the method: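 THP-1 cells, 3000/well; compound 17 hrs, 37 C; add cryptate/XL665 anti-TNF-alpha antibody pair; 3 hr RT; TR-FRET (HTRF) read of secreted TNF-alpha. Quantitative HTS format.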

[9] = qHTS assay for environmental chemicals that activate the Aryl hydrocarbon Receptor (AhR) signaling pathway (AID 651777); details: 1A2-DRE human hepatoma cells, luciferase, 24 h; activation: hits give high values; further: % of control where 0% means no effect; nearly all actives have a fitted effect of over 15% in size
Summary of the method: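 1A2-DRE human hepatoma reporter line; 1,200 cells/well; cmpd or DMSO 24 h, 37 C/5% CO2; One-Glo 30 min RT; luciferase lum.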

[10] = target: Peroxisome proliferator-activated receptor alpha (Homo sapiens) (UniProt Q07869); assay: qHTS assay for small molecule agonists of the peroxisome proliferator-activated receptor alpha (PPARalpha) signaling pathway (AID 651778); details: PathHunter PPARalpha complementation, chemiluminescence, 6 h; hits give high values; further: % of control where 0% means no effect
Peroxisome proliferator-activated receptor alpha (Homo sapiens), sequence (Q07869 whole entry, looked up, the tested form may be a part): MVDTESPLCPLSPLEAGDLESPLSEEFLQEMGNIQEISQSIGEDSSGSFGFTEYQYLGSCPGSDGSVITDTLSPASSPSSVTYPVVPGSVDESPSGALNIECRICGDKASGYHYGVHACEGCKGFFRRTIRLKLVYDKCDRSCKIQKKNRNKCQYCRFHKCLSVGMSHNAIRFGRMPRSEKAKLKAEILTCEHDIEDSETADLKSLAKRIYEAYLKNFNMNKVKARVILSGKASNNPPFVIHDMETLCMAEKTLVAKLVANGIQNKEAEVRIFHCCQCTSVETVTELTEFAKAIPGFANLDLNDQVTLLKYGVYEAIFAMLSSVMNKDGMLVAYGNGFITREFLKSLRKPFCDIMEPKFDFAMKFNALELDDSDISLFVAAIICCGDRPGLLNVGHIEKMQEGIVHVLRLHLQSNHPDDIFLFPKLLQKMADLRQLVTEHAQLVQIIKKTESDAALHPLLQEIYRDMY
Summary of the method: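 Enzyme-fragment complementation assay in which ligand-bound PPARalpha translocates and forms an active enzyme that generates chemiluminescence. Cells were plated overnight, exposed to compound for 6 hr at 37 C, and then given detection reagent for 60 min at room temperature.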

[11] = target: Nuclear receptor ROR-gamma (Homo sapiens) (UniProt P51449); assay: qHTS assay for small molecule antagonists of the retinoid-related orphan receptor gamma (ROR-gamma) signaling pathway (AID 651802); further: nearly all actives have a fitted effect of over 60% in size; further: potency means the concentration at half of the fitted maximal effect
Nuclear receptor ROR-gamma (Homo sapiens), sequence (P51449 whole entry, looked up): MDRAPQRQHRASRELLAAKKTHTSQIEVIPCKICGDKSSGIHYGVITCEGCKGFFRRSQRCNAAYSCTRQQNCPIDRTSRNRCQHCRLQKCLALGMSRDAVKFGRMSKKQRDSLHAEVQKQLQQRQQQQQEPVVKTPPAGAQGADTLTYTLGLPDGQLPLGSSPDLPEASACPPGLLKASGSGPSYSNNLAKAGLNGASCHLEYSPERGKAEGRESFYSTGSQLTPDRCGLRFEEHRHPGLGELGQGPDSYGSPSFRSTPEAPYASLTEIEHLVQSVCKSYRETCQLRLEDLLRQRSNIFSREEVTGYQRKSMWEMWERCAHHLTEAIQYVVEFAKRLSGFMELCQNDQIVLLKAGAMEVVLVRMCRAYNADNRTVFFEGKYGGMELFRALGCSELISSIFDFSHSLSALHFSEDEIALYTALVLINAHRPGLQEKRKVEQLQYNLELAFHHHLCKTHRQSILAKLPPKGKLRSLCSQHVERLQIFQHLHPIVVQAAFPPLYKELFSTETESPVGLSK
Summary of the method: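 Luciferase read-out: ONE-Glo luminescence after 30 min at room temperature, following 16hr doxycycline induction at 37C, 5% CO2 of CHO cells with TET-inducible ROR and RORE-LUC reporter; decreased luminescence = reduced reporter activity.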

[12] = qHTS assay for small molecule activators of the nuclear factor-kappa B (NF-kB) signaling pathway (AID 651749; active means well fitted activation curve with a large enough effect in the signal ratio; the % refers to the signal ratio; further: series mostly up to about 77 µM; % of control where 0% means no effect); details: NF-kB-bla ME-180 cells, beta-lactamase FRET ratio, 16 h; hits give high values
Summary of the method: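 NF-kB-bla ME-180 cells, 2,000/well; 23 nL compound or DMSO pinned; 16 hr, 37C/5% CO2; beta-lactamase FRET read-out.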

[13] = target: Glutaminase kidney isoform, mitochondrial (Homo sapiens) (UniProt O94925); assay: qHTS for Inhibitors of Glutaminase (GLS): LOPAC Validation (AID 624146);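 further: glutamate product detected by oxidase and peroxidase coupled Amplex red fluorescence gain; series mostly up to about 46 µM; on the % scale 0 is the no-effect control and ±100 the full control effect; nearly all actives have a fitted effect of over 60% in size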
Glutaminase kidney isoform, mitochondrial (Homo sapiens), sequence (O94925 whole entry, looked up, canonical isoform): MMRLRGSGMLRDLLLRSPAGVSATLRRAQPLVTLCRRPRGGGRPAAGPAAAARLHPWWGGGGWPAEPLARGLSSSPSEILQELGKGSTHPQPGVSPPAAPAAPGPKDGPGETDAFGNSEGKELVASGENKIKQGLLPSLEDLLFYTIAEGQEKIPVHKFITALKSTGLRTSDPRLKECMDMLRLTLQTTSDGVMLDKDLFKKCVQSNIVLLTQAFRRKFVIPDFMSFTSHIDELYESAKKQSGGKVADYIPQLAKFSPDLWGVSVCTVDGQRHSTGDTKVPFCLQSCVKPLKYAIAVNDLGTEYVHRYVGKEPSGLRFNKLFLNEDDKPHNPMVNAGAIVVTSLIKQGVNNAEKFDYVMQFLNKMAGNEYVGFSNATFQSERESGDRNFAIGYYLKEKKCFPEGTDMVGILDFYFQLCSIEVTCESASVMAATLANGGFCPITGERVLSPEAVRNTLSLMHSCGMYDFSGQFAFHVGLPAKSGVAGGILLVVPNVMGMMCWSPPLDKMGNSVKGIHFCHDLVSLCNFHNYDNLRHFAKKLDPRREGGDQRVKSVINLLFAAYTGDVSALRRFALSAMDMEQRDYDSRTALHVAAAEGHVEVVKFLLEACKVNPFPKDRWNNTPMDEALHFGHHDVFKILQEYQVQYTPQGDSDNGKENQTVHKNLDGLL
Summary of the method: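 Read-out is an Amplex red fluorescence increase coupled through glutamate oxidase and HRP, measured before and after 30 min room-temperature incubation. hKGA is in 45 mM KH2PO4 (pH 8.2) with 0.02% Tween-20; glutamine added as 1mM solution.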

[14] = qHTS of Trypanosoma Brucei Inhibitors: LOPAC Validation (AID 624147); further: 0% is about no effect
Summary of the method: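 Enzyme and substrate buffer are dispensed first and compound is pin-transferred. ADP at 130 uM final then starts the reaction, which runs 45 min at room temperature. Detection reagent is added for 10 min before luminescence is imaged.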

[15] = target: Glucagon-like peptide 1 receptor (Homo sapiens) (UniProt P43220); assay: qHTS of GLP-1 Receptor Agonists: LOPAC Validation (AID 624148);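 further: 0% is about no effect; higher luminescence signal means agonism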
Glucagon-like peptide 1 receptor (Homo sapiens), sequence (P43220 whole entry, looked up): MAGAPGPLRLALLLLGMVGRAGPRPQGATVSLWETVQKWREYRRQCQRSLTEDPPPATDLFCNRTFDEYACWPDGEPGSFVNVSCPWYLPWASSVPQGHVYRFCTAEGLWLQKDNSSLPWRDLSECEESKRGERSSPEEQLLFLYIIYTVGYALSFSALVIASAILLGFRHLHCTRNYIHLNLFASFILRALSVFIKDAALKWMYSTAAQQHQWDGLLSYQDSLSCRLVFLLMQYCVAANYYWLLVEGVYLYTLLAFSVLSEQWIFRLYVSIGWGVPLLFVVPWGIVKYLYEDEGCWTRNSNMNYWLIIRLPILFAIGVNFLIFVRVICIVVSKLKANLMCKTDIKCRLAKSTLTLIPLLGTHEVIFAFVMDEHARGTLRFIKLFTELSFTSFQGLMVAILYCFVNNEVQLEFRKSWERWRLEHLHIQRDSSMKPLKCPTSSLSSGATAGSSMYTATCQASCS
Summary of the method: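 HEK293 cells stably co-expressing GLP-1R and a cAMP-responsive luciferase reporter, plated 12 hours before compound, then incubated 4-6 hr at 37 deg C. Luminescence read 12 min after detection reagent.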

[16] = qHTS of Nrf2 Activators: LOPAC Validation (AID 624149); further: 0% is about no effect
Summary of the method: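 AREc32_Fluc cells, 1000/well, OPTI-MEM + 5% FBS, o/n 37 deg C 5% CO2; compound pin-transfer, 24 hr 37 deg C; Steady-Glo 30 min RT, luminescence read.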

[17] = HTS Assay for Allosteric Antagonists of the Human D2 Dopamine Receptor: Hit Validation in HTRF (AID 624455); further: on the % scale 0 is the no-effect control and ±100 the full control effect
Summary of the method: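 HTRF read-out; cells stably expressing D1 receptor; hits scored for inhibition of D1-mediated response. Primary screen: calcium flux, force-coupled inducible Hek293 Trex D2 line, antagonism vs EC80 dopamine.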

[18] = qHTS assay for small molecule disruptors of the mitochondrial membrane potential - 1 hr assay (AID 651754; calls by dose curve; further: potency means the concentration at half of the fitted maximal effect; nearly all actives have a fitted effect of over 35% in size)
Summary of the method: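 Read-out: dye fluorescence at 490 nm ex/535 nm em (monomers) and 540 nm ex/590 nm em (aggregates) in HepG2 cells. Compound exposure 1 hr at 37C, followed by 30 min dye loading.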

[19] = qHTS assay for small molecule disruptors of the mitochondrial membrane potential - 5 hr assay (AID 651755; calls by dose curve; further: potency means the concentration at half of the fitted maximal effect; nearly all actives have a fitted effect of over 40% in size)
Summary of the method: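 Read-out: ratiometric Mito-MPS fluorescence, green monomer (ex 490/em 535) vs red mitochondrial aggregate (ex 540/em 590). HepG2 cells treated 5 hr at 37C before 30 min dye loading.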

[20] = qHTS assay to identify small molecules that stimulate interleukin-8 (IL-8) secretion (AID 651758; active means well fitted activation curve with a large enough effect in the signal ratio; the % refers to the signal ratio; further: 0% is about no effect)
Summary of the method: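 Compounds are added to THP-1 cells (2000 per well) and left 16 hrs at 37 C. A labeled anti-IL-8 antibody pair is then added, and IL-8 secretion is measured by time-resolved FRET after 1-3 hrs at room temperature.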

Cc1c(-c2ccccc2)oc2c(C(=O)OCCN3CCCCC3)cccc2c1=O
inactive: Potency [1] | Potency [2] | Potency [3] | Potency [4]

NC(=O)C1(N2CCCCC2)CCN(CCCC(=O)c2ccc(F)cc2)CC1
inactive: Potency [2] | Potency [3] | Potency [5] | Potency [4]
active: Potency [1] 3.55 µM

CCOc1ccc(NC(C)=O)cc1
inactive: Potency [1] | Potency [2] | Potency [3] | Potency [5] | Potency [6] | activation [7] -2.67% and -5.43% | outcome [8] | activation [9] 1.23% and 0.542% | max response [10] -5.21% and -4.18% | Potency [11]

O=C(O)P(=O)(O)O
inactive: Potency [1] | Potency [2] | Potency [3] | Potency [5] | Potency [4]

c1ccc(CC2=NCCN2)cc1
inactive: Potency [1] | Potency [2] | Potency [3] | Potency [4]

Nc1nc(-c2ccccc2)c(Br)c(=O)[nH]1
inactive: Potency [1] | Potency [2] | Potency [3] | Potency [5] | Potency [4]

CCCCCCCCCCCCSCCOCCO
inactive: Potency [1] | Potency [2] | Potency [3] | Potency [4]

CCCCNc1ccc(C(=O)OCCOCCOCCOCCOCCOCCOCCOCCOCCOC)cc1
inactive: Potency [1] | Potency [2] | Potency [3] | Potency [5] | Potency [4]

CCCCCCCC/C=C\CCCCCCCCN
inactive: Potency [1] | Potency [2] | Potency [3] | Potency [5] | activation [7] 4.37% | activation [9] -0.319% | max response [10] 0.202%

CC(C)(C)CC(C)(C)c1ccc(O)c(-n2nc3ccccc3n2)c1
inactive: Potency [1] | Potency [2] | Potency [3] | Potency [5] | activation [7] -5.96% | activation [12] 1.97% | activation [9] 5.11% | max response [10] 12.6%

CCOC(=O)[C@H](CCc1ccccc1)N[C@@H](C)C(=O)N1[C@H](C(=O)O)C[C@H]2CCCC[C@@H]21
inactive: Potency [1] | Potency [2] | Potency [3] | Potency [5] | Potency [4] | outcome [13] | outcome [14] | outcome [15] | outcome [16] | outcome [17]

CC(C)(C)NC[C@H](O)COc1nsnc1N1CCOCC1
inactive: Potency [1] | Potency [2] | Potency [3] | Potency [5] | outcome [13] | outcome [14] | outcome [15] | outcome [16] | outcome [17]

CCCCCCCCCCCCCCCCO
inactive: Potency [1] | Potency [2] | Potency [3] | Potency [5] | Potency [6] | activation [12] -1.7% | activation [9] 1.7% | max response [10] 0.0651%

CCCCCCCCCCCCCC(=O)OC(C)C
inactive: Potency [1] | Potency [2] | Potency [3] | Potency [5] | Potency [6] | activation [7] -0.604% | activation [12] 0.876% | activation [9] -0.593% | max response [10] -1.44%

CN1CCC(OC(c2ccccc2)c2ccccc2)CC1
active: Potency [1] 4.47 µM
inactive: Potency [2] | Potency [3] | Potency [5] | Potency [4]

COc1ccc(C(Cl)=C(c2ccc(OC)cc2)c2ccc(OC)cc2)cc1
inactive: Potency [1] | Potency [2] | Potency [3] | Potency [5] | activation [7] 2.35% | activation [12] 3.39% | outcome [8] | activation [9] -0.915% | max response [10] -4.66%
active: Potency [18] 15 µM | Potency [19] 18.8 µM | Potency [11] 18.8 µM

C#C[C@]1(O)CC[C@H]2[C@@H]3CCC4=CC(=O)CC[C@@H]4[C@H]3CC[C@@]21CC
inactive: Potency [1] | Potency [2] | Potency [3] | Potency [4]
active: Potency [5] 20.3 µM

CCCN(CCC)S(=O)(=O)c1ccc(C(=O)O)cc1
inactive: Potency [1] | Potency [2] | Potency [3] | Potency [5] | Potency [6] | activation [7] -0.245% and -0.015% | activation [12] 0.183% and -3.09% | outcome [8] | activation [9] -1.19% and -0.648% | max response [10] -6.45% and -0.148% | Potency [11]

C#C[C@]1(O)CC[C@H]2[C@@H]3CCc4cc(OC)ccc4[C@H]3CC[C@@]21C
inactive: Potency [1] | Potency [2] | Potency [3] | Potency [5] | Potency [4]

Cc1ccc(-c2ncc(Cl)cc2-c2ccc(S(C)(=O)=O)cc2)cn1
inactive: Potency [1] | Potency [2] | Potency [3] | Potency [4]

NC(N)=NCc1cccc(I)c1
inactive: Potency [1] | Potency [2] | Potency [3] | Potency [5] | Potency [4] | outcome [13] | outcome [14] | outcome [15] | outcome [16]

Oc1ccc(Cl)cc1Cc1cc(Cl)ccc1O
inactive: Potency [2] | Potency [3] | Potency [5] | Potency [4] | outcome [8] | activation [9] -1.39% and 3.39%
active: Potency [1] 28.2 µM

NC(=O)c1ccccc1O
inactive: Potency [1] | Potency [2] | Potency [3] | Potency [5] | Potency [6] | activation [7] -1.87% | activation [12] -1.49% | outcome [8] | outcome [20] | activation [9] 2.51% | max response [10] 4.04%

CCOC(=O)Nc1ccc2c(c1)N(C(=O)CCN1CCOCC1)c1ccccc1S2
inactive: Potency [1] | Potency [2] | Potency [3] | Potency [4]
